In PubChem BioAssay (NCI):
Compounds without any hit were thinned out: in the full panel of roughly 79,000, 15% have a hit. Values without a mark were called inactive. Calls of active or inactive are those of the source. Rule as the data show it: active = growth inhibition above about 70%; inactive = the rest.

Test: NCI Yeast Anticancer Drug Screen. Data for the rad50 strain (AID 155);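 also: 0% = growth of vehicle-only cultures of the same strain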
Details: S. cerevisiae rad50 strain growth inhibition; at 50.0 µM; hits give high values
In short: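 Vehicle-treated cultures provide the reference for the growth inhibition reported for compound-exposed, repair-deficient yeast.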
With `Nc1cc2c(cn1)[nH]c1ccccc12` the growth inhibition was 2.9%. Compound `CCOC(=O)C1(C(=O)OCC)CCCCC1=O` has a growth inhibition of 13.2%. `COc1ccc(/C=N\N2CN(C(CC(N)=O)C(=O)O)C(O)(CCl)N=C2N)cc1OC` (stereo not given) showed a growth inhibition of 9.1%. `Cc1ccc([Si](C)(C)c2ccccc2)cc1` showed a growth inhibition of -2.4%. `COC1CC(OC2C(C)OC(OC3C(C)OC(OC4C(C)OC(O[C@H]5CC[C@@]6(C)C(=CC[C@]7(O)[C@@H]6C[C@@H](OC(=O)/C=C/c6ccccc6)[C@@]6(C)[C@]7(O)CC[C@@]6(O)C(C)=O)C5)CC4OC)CC3OC)CC2OC)OC(C)C1O` (stereo not given in full) showed a growth inhibition of 31%. For `N#CC(C#N)=CNc1cccc(Cl)c1`, the growth inhibition was 34%. `C#CCN(CC#C)C(=O)C(=O)c1c[nH]c2ccc(OC)cc12` gave a growth inhibition of 41.2%. `CCCCCCCCCCCCCCCC(=O)OCC(=O)O` showed a growth inhibition of 14.7%. Work on `Cc1cccc2c1-c1c(C)cccc1C(Cl)S(=O)(=O)C2` (stereo not given) yielded a growth inhibition of 1.25%. Work on `N#CC(C#N)=C(O)/C(=C/c1ccc(Cl)cc1Cl)NC(=O)c1ccccc1` yielded a growth inhibition of 9.4%. `N#CC(CN1CCCCC1)c1ccccc1` (stereo not given) showed a growth inhibition of 5.4%. `O=C1CN(c2ccc(Cl)cc2)C(=O)CN1/N=C/c1ccc(O)c(O)c1` gave a growth inhibition of -37.1%. `CN1[C@@H]2C[C@@H](OC(=O)[C@H](CO)c3ccccc3)C[C@H]1[C@@H]1O[C@@H]12` showed a growth inhibition of -1.3%. `CC(=O)c1ccc(C(=O)O)cc1` showed a growth inhibition of 13.7%. For `CC(C)Oc1c(O)c2c3c(oc(=O)n3C=CC2c2ccccc2)c1OC(C)C` (stereo not given), the growth inhibition was 86.8% (active).
